Experimental findings from PubChem BioAssay (NCI) are described below.

Among the test systems are HCT-15 colon; HT29 colon; SNB-75 CNS; SNB-19 CNS; U251 CNS; PC-3 prostate; SK-MEL-5 melanoma; UACC-62 melanoma; LOX IMVI melanoma; SK-MEL-28 melanoma; SK-MEL-2 melanoma; EKVX NSCLC; SN12C renal; UO-31 renal; TK-10 renal; ACHN renal; CAKI-1 renal; A498 renal; CCRF-CEM leukemia; MOLT-4 leukemia.
Common to all, as to assay: NCI-60 one-dose screen, 48 h (100 = growth as untreated, 0 = no growth, -100 = all killed)
Holding throughout (conditions): 10 µM unless noted

The panel holds about 83,000 compounds, 20% with a hit somewhere; the sample as a whole holds those more often.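 Cells were grown in 96-well plates and exposed to the test compound at a single concentration for 48 hours; results are reported as percent growth, with values below 10 considered active.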 A number with no mark means an inactive call. Active and inactive are the calls of the source.

For `C#CCn1cnc2c(Nc3cccc(NC(=O)C=C)c3)ncnc21`, the growth was 73.3% in the test with HCT-15 colon; 90.6% in the test with HT29 colon; 66% in the test with SNB-75 CNS; 89.9% in the test with SNB-19 CNS; 88.2% with U251 CNS; 71.5% with PC-3 prostate. Besides, the growth in the test on SK-MEL-5 melanoma is 88.7%; with UACC-62 melanoma, 82.6%; with LOX IMVI melanoma it was 100%; with SK-MEL-28 melanoma, 87.6%; with SK-MEL-2 melanoma, 84.1%; in the test with EKVX NSCLC it was 84.8%. Also, the growth was 83.4% with SN12C renal; 42.3% with UO-31 renal; 93.3% in the test on TK-10 renal; 69.1% in the test on ACHN renal; 82.1% with CAKI-1 renal; 80.5% with A498 renal. Moreover, the growth was 81.6% in the test with CCRF-CEM leukemia and 71.2% in the test with MOLT-4 leukemia.

Consider `COc1ccccc1Nc1nc2c(s1)C1=CC[C@H]3[C@@H]4CC[C@H]([C@H](C)CCCC(C)C)[C@@]4(C)CC[C@@H]3[C@@]1(C)CC2`, for which the growth is 103% in the test on HCT-15 colon; 101% in the test on HT29 colon; 97.6% with SNB-75 CNS; 104% with SNB-19 CNS; 113% with U251 CNS; 92.7% in the test with PC-3 prostate. The growth in the test on SK-MEL-5 melanoma was 100%; in the test with UACC-62 melanoma, 96.7%; in the test on LOX IMVI melanoma, 94%; in the test with SK-MEL-28 melanoma, 110%; in the test with SK-MEL-2 melanoma, 115%; in the test on EKVX NSCLC, 105%. Moreover, the growth with SN12C renal is 99.6%; in the test on UO-31 renal, 73.5%; with TK-10 renal, 117%; in the test with ACHN renal, 104%; with CAKI-1 renal, 90.5%; in the test on A498 renal it was 132%. Moreover, the growth with CCRF-CEM leukemia was 109%; in the test on MOLT-4 leukemia, 104%.

Take `CCN(CC)CCNC(=O)c1cn2ncnc(Oc3ccc(NC(=O)Nc4ccc(Cl)c(C(F)(F)F)c4)c(F)c3)c2c1C`: the growth is -38.7% (active) in the test on HCT-15 colon; -42.3% (active) in the test on HT29 colon; -7.89% (active) in the test with SNB-75 CNS; -48% (active) in the test with SNB-19 CNS; -48.6% (active) in the test with U251 CNS; 7.99% (active) in the test on PC-3 prostate. Also, the growth was -20.3% (active) in the test on SK-MEL-5 melanoma; -46.2% (active) with UACC-62 melanoma; -95.4% (active) in the test on LOX IMVI melanoma; -86.6% (active) in the test with SK-MEL-28 melanoma; -36.9% (active) with SK-MEL-2 melanoma; 24.5% in the test on EKVX NSCLC. Moreover, the growth in the test with SN12C renal was 62.5%; with UO-31 renal it was -53% (active); in the test on TK-10 renal, 27.8%; in the test on ACHN renal, -44.5% (active); in the test with CAKI-1 renal, 39.6%; in the test on A498 renal it was 21.1%. For the same compound, the figures for the growth in the test with CCRF-CEM leukemia and with MOLT-4 leukemia were 4.8% (active) and -20.8% (active), respectively.

Turning to `CCOC(=O)c1nc(Nc2ccc(NC(=O)Nc3ccc(F)cc3)cc2)c2ccccc2n1`, the growth was 100% in the test on HCT-15 colon; 106% in the test on HT29 colon; 78.7% in the test with SNB-75 CNS; 98% with SNB-19 CNS; 103% in the test on U251 CNS; 103% in the test with PC-3 prostate. In addition, the growth is 93.9% in the test with SK-MEL-5 melanoma; 101% in the test with UACC-62 melanoma; 90.9% in the test on LOX IMVI melanoma; 105% with SK-MEL-28 melanoma; 103% in the test on SK-MEL-2 melanoma; 97.4% with EKVX NSCLC. Moreover, the growth with SN12C renal is 99.4%; in the test on UO-31 renal, 81%; in the test on TK-10 renal, 120%; in the test on ACHN renal, 102%; with CAKI-1 renal it was 91.1%; in the test on A498 renal, 62%. Also, the growth is 109% in the test with CCRF-CEM leukemia and 98.5% in the test with MOLT-4 leukemia.

With `Cc1ccc(Sc2nnc(/N=C3\C(=O)Nc4ccccc43)s2)cc1`, the growth with HCT-15 colon is 105%; in the test on HT29 colon, 111%; in the test on SNB-75 CNS, 87.5%; in the test with SNB-19 CNS, 101%; with U251 CNS, 97.4%; in the test on PC-3 prostate it was 99.7%. Further, the growth in the test on SK-MEL-5 melanoma was 107%; with UACC-62 melanoma it was 103%; in the test on LOX IMVI melanoma, 97.8%; with SK-MEL-28 melanoma, 105%; in the test on SK-MEL-2 melanoma it was 105%; with EKVX NSCLC, 102%. Besides, the growth with SN12C renal was 97.5%; in the test with UO-31 renal, 90.5%; in the test on TK-10 renal it was 104%; with ACHN renal it was 96.6%; in the test on CAKI-1 renal it was 85.6%; in the test with A498 renal it was 93.6%. Further, the growth is 93.4% in the test on CCRF-CEM leukemia and 100% with MOLT-4 leukemia.

`Cc1ccccc1Cn1cnc2ccc(-c3cc(NC(=O)c4ccc(NC5CCN(C)CC5)cc4)n[nH]3)cc21`: the growth in the test with HCT-15 colon is 102%; in the test with HT29 colon, 56.6%; with SNB-75 CNS it was -11.4% (active); in the test with SNB-19 CNS, 95%; in the test on U251 CNS, 75.9%; in the test with PC-3 prostate, 68.8%. The growth is 79.3% in the test with SK-MEL-5 melanoma; 73.2% with UACC-62 melanoma; 56.7% with LOX IMVI melanoma; 92.2% with SK-MEL-28 melanoma; 98.3% in the test with SK-MEL-2 melanoma; 91.9% with EKVX NSCLC. Besides, the growth in the test with SN12C renal was 29.7%; in the test on UO-31 renal, 89.2%; with TK-10 renal, 105%; with ACHN renal, 107%; in the test with CAKI-1 renal it was 68.6%; in the test on A498 renal it was 47.8%. Besides, the growth in the test on CCRF-CEM leukemia is 72%; in the test with MOLT-4 leukemia, 43%.

Turning to `COc1ccc(-c2nnc3n(C)c(=O)c4ccccc4n23)cc1N`, the growth is 27.2% in the test on HCT-15 colon; 4.95% (active) in the test with HT29 colon; 7.89% (active) with SNB-75 CNS; 31.1% with SNB-19 CNS; 23.8% in the test with U251 CNS; 22.1% in the test with PC-3 prostate. Also, the growth was 11.4% in the test on SK-MEL-5 melanoma; 12.9% with UACC-62 melanoma; 37.5% in the test with LOX IMVI melanoma; 53.6% in the test on SK-MEL-28 melanoma; 22% in the test on SK-MEL-2 melanoma; 55.7% with EKVX NSCLC. For the same compound, the growth is 34.6% with SN12C renal; 44.3% in the test on UO-31 renal; 45.3% in the test with TK-10 renal; 50.8% in the test with ACHN renal; 29.2% in the test on CAKI-1 renal; -8.12% (active) with A498 renal. Further, the growth in the test on CCRF-CEM leukemia was 18.5%; with MOLT-4 leukemia, 33.4%.
